High-throughput results: PubChem BioAssay, National Center for Advancing Translational Sciences (NCATS)
Pf growth 48h = inhibits P. falciparum growth in the first generation, 48 h | P. falciparum luciferase growth in erythrocytes, 48 h | Potency, µM (series often up to 28.7 µM), most hits filed as inhibitors | 310,000 tested, 5.9% active; active means well fitted inhibition curve with a large enough effect; inconclusive means small, poorly fitted or top-dose-only effect, or another doubt; inactive means no such curve, though single readings can be large or run the other way
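First compound was added to culture medium, then infected red cells at 0.1% parasitemia and 2% hematocrit (final). After incubation at 37 C under 5% CO2, luciferase detection reagent was dispensed and light output recorded.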
Shiga toxin inh = blocks Shiga toxin action in Vero cells; Vero cells, Shiga toxin protein synthesis inhibition reporter; inhibition, % at 38.7 µM; 290,000 tested, 9.2% active; AID 2315; in the data active means inhibition mostly above about 28%, no sharp cut-off; inactive means mostly below about 43%
SARS PLpro yeast = SARS-CoV PLP inhibition in yeast; S. cerevisiae expressing SARS-CoV PLpro, growth rescue; Potency, µM (titrated, usually from 32.9 µM), hits mostly activators; 330,000 tested, 0.19% active; AID 485353; further: nearly all actives have a fitted effect of over 55% in size
Pf growth 96h = P. falciparum growth inhibition at 96 hours; P. falciparum luciferase reporter growth, 96 h; Potency, µM (top dose mostly 28.7 µM), hits mostly inhibitors; 320,000 tested, 6.9% active; AID 504834; active means well fitted inhibition curve with a large enough effect; inconclusive means small, poorly fitted or top-dose-only effect, or another doubt; inactive means no such curve, though single readings can be large or run the other way
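Cell-based qHTS: luciferase-tagged P. falciparum in erythrocytes (2% hematocrit, 0.05% parasitemia final) incubated with compounds for 96 hours, 37 C, 5% CO2; luciferase detection reagent then added and luminescence measured.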
NS1 function inh = inhibitors of influenza NS1 protein function. 270,000 tested, 0.4% active. Potency, µM (top dose mostly 46.1 µM); further: actives are rising curves; nearly all actives have a fitted effect of over 50% in size
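A cell-based growth assay was used: compounds that relieve NS1-induced slow growth of budding yeast raise OD600. Assay medium was yeast nitrogen base with ammonium sulphate and -URA supplement, pH 6.0, with 2% galactose.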
CHX counter = affects cycloheximide protein synthesis inhibition readout, counter-screen. cell reporter, cycloheximide protein synthesis inhibition counterscreen. 300,000 tested, 12% active. AID 2314. max response, %; in the data active means max response mostly above about 13%, no sharp cut-off; inactive means mostly below about 14%; further: read at 38.3 µM for the half of the compounds with a filed dose
Each line names hits and unclear results; the compound was inactive in the other large screens. Sampled rows, rich in hits. Any-hit rate of the full collection: about 21%. Unless noted, the call rests on the fitted dose curve.

O=C(NCCc1ccc(O)cc1)c1ccc(Cl)cc1	Shiga toxin inh 70, CHX counter 56
O=C(Nc1ccc(-c2nc3cccnc3s2)cc1)c1ccc(Cl)nc1	Shiga toxin inh 67.7, CHX counter 34.0
Cc1ccc(C(=O)N/C(=C\c2ccco2)C(=O)NCCN2CCCCC2)cc1C	none
COc1cc(OC)cc(-c2cc3nc(C)c(CCC(=O)NC(C)CCc4ccco4)c(C)n3n2)c1 (configuration not stated)	Pf growth 48h 9.3µM
CC(C)(C)OC(=O)CC[C@@H](C(=O)N1CCN(C(=O)OC(C)(C)C)CC1)n1cc(C(CO)NC(=O)OC(C)(C)C)nn1 (some centres not stated)	Pf growth 48h inconclusive, Pf growth 96h inconclusive
Cc1cccc(C(=O)Nc2ccc(C(=O)N/N=C/c3cccnc3)cc2)c1	Pf growth 48h inconclusive
O=C(CCN1CCC(c2ccccc2)C1)c1cccs1 (configuration not stated)	Pf growth 96h inconclusive
COc1cc(C(=O)OCC(=O)Nc2cc(-c3cc(C)c(C)cc3C)nn2-c2ccccc2)cc(OC)c1OC	Pf growth 96h inconclusive
CCOC(=O)c1cccc(NC(=O)/C=C/c2ccc3c(c2)OCO3)c1	Shiga toxin inh 45.1, Pf growth 96h inconclusive, CHX counter 30.7
CC(=O)Nc1cc(C(=O)N2CCN(C)CC2)ccc1S(=O)(=O)c1ccc(C)cc1	none (no result: Pf growth 48h)
O=C(O)CCCCCN1C(=O)C(O)=C(C(=O)/C=C/c2ccccc2)C1c1ccccc1[N+](=O)[O-] (configuration not stated)	Pf growth 96h 9.3µM, CHX counter 14
CC1Oc2ccccc2C=C1/C=N/Nc1ccc(C(=O)O)cc1 (configuration not stated)	Shiga toxin inh 70, CHX counter 33
COc1ccc(C(C)C)cc1S(=O)(=O)NC1CCCC1	Pf growth 48h inconclusive
Cn1ccnc1CC(O)(c1ccccc1)c1ccccc1	Pf growth 96h inconclusive
Cc1cc(C(=O)COC(=O)c2ccc(O)cc2)c(C)n1-c1ccccc1F	Shiga toxin inh 107, CHX counter 42 (no result: NS1 function inh)
CCn1c(SC(C)C(=O)NCC2CCCO2)nc2scc(-c3ccccc3)c2c1=O (configuration not stated)	Pf growth 48h 7.4µM, Pf growth 96h 2.9µM (no result: Shiga toxin inh, NS1 function inh, CHX counter)
COc1ccccc1NC(=O)CSCc1ccc([N+](=O)[O-])cc1	none
CC(=O)c1c(C(C)=O)c(C)n(Cc2ccc(Cl)cc2)c1C	Pf growth 96h 1.5µM (no result: Pf growth 48h)
Oc1c(C=Nc2ccccc2Cl)[nH]c2ccccc12	Pf growth 48h inconclusive, Shiga toxin inh 77, Pf growth 96h inconclusive, CHX counter 47
CCOC(=O)c1sc(=S)n(CC)c1NC(=O)c1ccccc1	none
Clc1ccc2[nH]c3c(NCC4CCCO4)ncnc3c2c1 (configuration not stated)	Pf growth 48h inconclusive, CHX counter 23
Nc1c2c(nc3ccccc13)N(c1ccccc1)CC2	Pf growth 96h inconclusive
CSc1ccc(S(=O)(=O)N2CCC(C(=O)NCCN3CCOCC3)CC2)cc1	NS1 function inh inconclusive
CC(NC(=O)C1CCN(S(=O)(=O)N2CCC3(CC2)OCCO3)CC1)c1ccccc1 (configuration not stated)	none (no result: NS1 function inh)
COc1cc2cnc(-c3ccccc3)c(-c3cc(OC)c(OC)c(OC)c3)c2cc1OC	Pf growth 48h 10.4µM, Pf growth 96h 3.7µM (no result: Shiga toxin inh, NS1 function inh, CHX counter)
Cc1ccc(NC(=O)CSc2nc(NS(=O)(=O)c3ccc(C)cc3)cc(=O)[nH]2)cc1	Pf growth 48h 5.2µM (no result: Pf growth 96h)
Cc1cc(/C=C2\SC(=O)NC2=O)c(C)n1-c1ccc(N2CCOCC2)cc1	Pf growth 48h 10µM, Pf growth 96h inconclusive
Cc1ccc(S(=O)(=O)N2[C@@H](c3ccccc3F)C(C(=O)O)=CC[C@H]2c2ccc3c(c2)OCO3)cc1	Pf growth 48h inconclusive, Pf growth 96h 12µM (no result: Shiga toxin inh, NS1 function inh, CHX counter)
CC(C)Cn1ccc(=O)n(CC(C)C)c1=O	Pf growth 96h inconclusive, NS1 function inh inconclusive
